The full list was thinned out, with hits kept by preference.
KDM5B inh = Primary screen for KDM5B Histone Demethylases FDH-coupled qHTS. KDM5B demethylase, FDH-coupled NADH fluorescence (FDH is formaldehyde dehydrogenase). Potency, µM (highest dose often 57.7 µM), hits mostly inhibitors. Lysine-specific demethylase 5B (Homo sapiens), Q9UGL1. 220,000 compounds, 2.6% hits; active = well fitted inhibition curve with a large enough effect; note: nearly all actives have a fitted effect of over 70% in size
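qHTS format, multiple compound concentrations. Buffer 50 mM HEPES pH 7.5/0.01% Tween-20; 200 nM KDM5BΔAP final; 10 min compound preincubation; substrate-mix levels 12.5 µM peptide, 25 µM α-KG, 0.25 mM NAD⁺; 30 min RT; ΔRFU.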
Of the large screens only hits and unclear results are named; the others gave an inactive call.

Cc1ccc(NC(=O)c2sc3ccccc3c2C)cc1	none
CCOc1ccc(C2Cn3nnc(-c4nc(-c5ccsc5)no4)c3CO2)cc1 (centres undefined)	KDM5B inh 25.1µM
Cn1cc(CN2C[C@H](C(=O)Nc3ccccc3)C[C@H]2c2cccc(C(F)(F)F)c2)cn1	none
CC1CCC(NC(=O)CSc2nnc(C(C)C)o2)CC1 (centres undefined)	none
COc1cccc(C(=O)N2CCC(NS(=O)(=O)c3cccs3)CC2)c1	none
Cc1noc(-c2ccc(OC(F)(F)F)cc2)c1C(=O)NCCCc1ccccc1	none
O=C(NCc1ccccn1)c1ccc2c(c1)N(C(=O)c1ccc(F)cc1)CC2	none
CC(=O)N1CC[C@@H](CC(=O)O)[C@@H](CC2=NCCc3ccccc32)C1	none
Cc1ccc(Nc2c3c(nc4nc(-c5cccs5)nn24)CCCC3)cc1F	none
Cc1ccc(C)c(Nc2ncnc3sccc23)c1	none
COC(=O)Cn1c(Br)nc2c1c(=O)n(C)c(=O)n2C	none
COC[C@@H]1CN(c2cnccn2)C[C@H]1C(=O)NCc1ccccc1OC	KDM5B inh 22µM
C=CCNC(=O)c1cnn2c1CN(C(C)=O)CC2	none
Cc1ccc2c(C(=O)NCCc3cccnc3)cc(NC(=O)C(C)C)cc2n1	KDM5B inh 20µM
Cn1cc(Nc2ccc(Cl)cc2)c2nc(CN3CC[S+](=O)([O-])CC3)cn2c1=O	KDM5B inh 28µM
O=C(NC1CCCC1)c1cc(-c2ccccn2)nc2c(Cl)cccc12	none
COc1ccc(-c2cn(C)c(=O)n3cc(CN(C)C)nc23)cc1OC	KDM5B inh 35µM
NC(c1ccc(F)cc1)c1ccccc1I (centres undefined)	none
COc1ccc(-c2nc(N3CCOCC3)cc3c2CN(Cc2ccccc2)C3=O)cc1	none
O=C(O)CCCC(=O)N[C@H]1CO[C@H]2[C@@H]1OC[C@@H]2Nc1nccc(-c2ccc(-c3ccccc3)cc2)n1	KDM5B inh 32µM
O=C(CSc1nc2cc([N+](=O)[O-])ccc2o1)NC1CC1	none
COc1cccc(C(=O)NC2CCN(c3cc(C(F)(F)F)nc(C)n3)CC2)c1OC	none
COC(=O)CNC(=O)c1cc(C)cc(C)c1	none
O=C1c2cc(N3CCOCC3)nc(-c3cccnc3)c2CN1c1ccccc1	KDM5B inh 40µM
O=C(Nc1cccnc1Cl)C1CCCCC1	none
CCC(=O)Nc1nc2c(C)cc(NC(=O)Nc3ccccc3OC)cc2s1	none
Cc1cc(-c2cnc3n[nH]c(-c4ccccc4)c3n2)ccn1	none
O=C(CN1CCCC1c1nc2ccccc2s1)NC(=O)Nc1ccc2c(c1)OCCO2 (centres undefined)	none
CCN(CC)S(=O)(=O)NCCNS(=O)(=O)N(CC)CC	none
CNS(=O)(=O)c1ccc(C(=O)NCC2(c3ccccc3)CC2)cc1	none
COc1ccc(-c2cn3c(n2)CO[C@@H](CNS(=O)(=O)c2ccc(C)cc2)C3)cc1	none
COc1ccc(-c2onc(C)c2C(=O)NCCCOC(C)C)cc1	none
Oc1cccc(-c2cc(-c3ccncc3)c3cncn3c2)c1	none
O=C(Nc1cccnc1)c1nn(C2CCS(=O)(=O)C2)c2c1CCCC2 (centres undefined)	none
COc1ccc(C(=O)N[C@@H]2CN(C(=O)Nc3ccc(F)cc3)CCC[C@H]2O)cc1	none
Fc1cccc(Nc2ncc(-c3cccnc3)c3c2OCC3)c1	KDM5B inh 31.6µM
COCCN(Cc1nccs1)C(=O)c1cnc(-c2ccccn2)[nH]c1=O	KDM5B inh 11.2µM
COc1cc(OC)c(C(=O)N2CCC3(CC2)[C@H](O)C[C@@H]3OC)cc1OC	none
Cc1noc(-c2cccc(F)c2)c1C(=O)NCc1cccc(Cl)c1	none
Cc1ccc(-c2cc(N3CCCN(C(=O)c4ccccc4F)CC3)n[nH]2)cc1C	none
CCOC(=O)c1nc2ccccc2nc1N1CCN(C(=O)c2cccc(Cl)c2)CC1	none
Cc1ccc(CN2CCC(Oc3ccc(C(=O)NCc4ccccn4)cc3)CC2)o1	none
COc1ccc(C(CC(=O)N(C)C)c2ccccc2)cc1 (centres undefined)	none
COc1cccc(C(=O)N[C@@H]2CN(c3ncccn3)C[C@H]2CN(C)C)c1C	KDM5B inh 31.6µM
CN1CCN(C)c2cnc(-c3ccc(C(=O)N(C)C)cc3)cc2C1	KDM5B inh 35µM
O=C(NC1CCCC1)[C@H]1C[C@@H](O)[C@H](O)[C@@H]2N=C(Nc3ccc4c(c3)OCO4)S[C@@H]21	none
COCC(=O)N(C1CCOCC1)C1CCN(C(=O)c2cc(F)ccc2F)CC1	none
CC1CCN(C(=O)C2CCN(C(=O)Cc3c[nH]c4ccccc34)CC2)CC1	none
CC(c1cccc(NC(=O)c2ccccc2)c1)N(C)CC(=O)NC(=O)Nc1ccccc1 (centres undefined)	none
COCCNC(=O)c1ccc2c(c1)N(C)C(CC(=O)NC1CCC1)CO2 (centres undefined)	KDM5B inh 28µM
C[N+](C)(C)CC(=O)c1ccc2c(c1)OCCCO2	none
O=C(CCC1CCCC1)NCCc1noc(-c2ccccc2)n1	none
CC1CCc2noc(NC(=O)COc3ccccc3)c2C1 (centres undefined)	none
CCCOCCCNC(=O)c1c(C)noc1-c1ccc(C(C)(C)C)cc1	none
O[C@@H]1C[C@@H](c2nc(-c3ccccn3)no2)N(Cc2cccc(OC(F)(F)F)c2)C1	none
COc1ccc(NC(=O)c2cccc3c2CCN3C(=O)Nc2ccc(F)cc2)c(C)c1	none
N#Cc1nc(-c2cccc(Cl)c2)oc1NCCCn1ccnc1	none
O=C(NCC1Cn2cccc2C(=O)N1Cc1ccccc1)c1cccc2nccnc12 (centres undefined)	none
CC1CCCN(c2nc(-c3ccccn3)nc3ccccc23)C1 (centres undefined)	none
CC1CCCCN1CCCNC(=O)c1cc(C2CC2)nc2ccccc12 (centres undefined)	none
Cn1ccc2cc(S(=O)(=O)N3CCC(C(=O)N4CCC5(CC4)OCCO5)CC3)ccc21	none
Cc1ccc(C(=O)NC2CCN(c3cc(C(F)(F)F)ncn3)CC2)cc1	none
COc1cccc(C(=O)NCC2(COc3cccc(C)n3)C[C@@H](O)[C@@H](O)C2)c1 (some centres undefined)	none
O=C(CCC(=O)Nc1ccc(Cl)cc1Cl)N/N=C/c1c2ccccc2cc2ccccc12	none
COCCNC(=O)c1ccc(OC2CCN(CC3CCOC3)CC2)c(Cl)c1 (centres undefined)	none
Cn1cnc(C(=O)N[C@H]2CCOC[C@H]2C2CCOCC2)c1	none
Cc1ccc([C@H]2C[C@@H](O)[C@@H](O)[C@@H]2NC(=O)C2CCOCC2)cc1	none
Cn1cc(C(=O)NCCNC(=O)c2cccs2)c2ccccc21	none
COc1ccccc1-c1ccnc(-c2nnc(C)n2CCN2CCOCC2)c1	KDM5B inh 40µM
Cc1cc(Nc2ccc(F)cc2C)n2nc(-c3ccco3)nc2n1	none
COc1ccc(CN2C[C@H](O)C[C@H]2c2nc(-c3cccc(C)c3)no2)c2ccccc12	KDM5B inh 22.4µM
COc1ccc(/C=C(/C#N)c2nc3ccccc3o2)cc1OC	none
O=C(N[C@H]1CO[C@H]2[C@@H]1OC[C@@H]2Nc1nccc(-c2ccc(-c3ccccc3)cc2)n1)C1CC1	none
O=C(CSC12CC3CC(CC(C3)C1)C2)NC1CCCN(c2ncccn2)C1 (centres undefined)	none
Cc1nc(-c2ccc(F)cc2)n(Cc2nc(-c3ccc(OC(C)C)cc3)oc2C)c(=O)c1CCO	KDM5B inh 16µM
CC(=O)NCC1CCCN(Cc2ccc(-c3ccccc3C#N)o2)C1 (centres undefined)	KDM5B inh 28µM
CCOc1ccccc1C(=O)NCc1nnc2c(-c3nc(C4CC4)no3)cccn12	none
O=C(O)CCc1ncc(-c2ccc(F)cc2F)o1	none
c1ccc(-c2nc3cnccn3c2Nc2ccc3c(c2)OCCO3)cc1	none

Screens: PubChem BioAssay, National Center for Advancing Translational Sciences (NCATS)
